An excerpt weighted towards active compounds, which were near 1.1% of everything screened.
PfHsp40 rescue: rescue of PfHsp40-mediated yeast toxicity. S. cerevisiae expressing PfHsp40, growth rescue, ATP luminescence. growth rescue, % at 12.5 µM. 0.68% of 340,000 active. AID 504582; in the data active = growth rescue above about 28%, passing the limit was not always enough; inconclusive = no clear call, values can overlap the other calls;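 note: yeast W303a lacking pdr1 and pdr3 grown in galactose medium; growth measured after three days at 30 °C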
BioA inh: BioA (M. tuberculosis) enzyme inhibition; purified M. tuberculosis BioA enzyme, plate reader; inhibition, % at 9.99 µM; 0.096% of 360,000 active; in the data active = inhibition above about 40%; inconclusive = no clear call, values can overlap the other calls
TcdB GH inh: blocks C. difficile toxin B glycohydrolase activity; P18177; inhibition, % at 9.99 µM; 0.24% of 350,000 active; TcdB glycohydrolase enzymatic assay, plate reader; in the data active = inhibition above about 10%
FadD28 binding: M. tuberculosis FadD28 bisubstrate binding inhibition; FadD28 bisubstrate probe binding, fluorescence polarization; inhibition, % at 12.5 µM; 0.22% of 360,000 active; in the data active = inhibition above about 8.5%, passing the limit was not always enough; inconclusive = no clear call, values can overlap the other calls
PrP 5UTR inh: suppresses PrP 5' UTR mRNA reporter expression. cell-based PrP 5' UTR mRNA reporter, plate reader. inhibition, % (concentration not given with the values). 0.35% of 340,000 active. AID 488862; in the data active = inhibition above about 52%; note: 0 = median of the neutral control wells
The depositor's hits bear a star; u = inconclusive; x = not tested or not shown.

SMILES	PfHsp40 rescue	BioA inh	TcdB GH inh	FadD28 binding	PrP 5UTR inh
CCOC(=O)N1CCN(S(=O)(=O)c2ccc(C(=O)NNc3nc4c(C)cccc4s3)cc2)CC1	130*	1	1	17*	-1
O=Nc1c(O)n(Cc2ccc(Cl)c(Cl)c2)c2ccccc12	259*	8	x	-15	-3
CCCCc1ccc(-n2c(Cc3cccs3)n[nH]c2=S)cc1	305*	x	1	1	-10
O=C(Nc1ccc(Cl)cc1Cl)c1cc2ccccc2o1	-1	-3	0	0	-49
CN1[C@H](C(=O)NC2CCCCC2)[C@@H](CO)[C@@H]2Cn3c(ccc(/C=C/c4ccccc4)c3=O)[C@@H]21	x	0	1	x	x
C[C@@H]1CCCCO[C@@H](CN(C)C(=O)CCCN(C)C)[C@H](C)CN([C@@H](C)CO)C(=O)c2cc(NS(=O)(=O)c3ccc(F)cc3)ccc2O1	x	-1	1	x	x
C[C@H](CO)N1C[C@H](C)[C@H](CN(C)CC2CCCCC2)Oc2c(NC(=O)Nc3ccccc3)cccc2C1=O	x	0	0	x	x
CNC[C@@H]1Oc2ncc(-c3cccc(C(=O)N(C)C)c3)cc2C(=O)N([C@@H](C)CO)C[C@H]1C	x	0	-2	x	x
O=C(NN1C(=O)/C(=C/c2ccc(O)c(O)c2)SC1=S)c1ccccc1	0	6	-11	43*	-39
COc1ccc(/C=C2/SC(=S)N(CCC(=O)O)C2=O)cc1	0	-1	x	0	63*
CCCNC(=O)C[C@@H]1CC[C@@H]2[C@@H](COc3ccc(NC(=O)CC)cc3C(=O)N2C)O1	x	-1	-1	x	x
O=C(C[C@H]1C=C[C@@H](NC(=O)Nc2ccc3c(c2)OCO3)[C@H](CO)O1)NCc1ccccc1	x	3	0	x	x
O=C(O)c1ccc(N/N=C/c2cn(Cc3ccc(F)cc3)c3ccccc23)cc1	2	6	0	18*	-7
CC(=O)c1cccc(N/C=C\C(=O)c2ccc(C)cc2)c1	27*	-2	x	-2	-57
CCCn1c2ccccc2c2cc(C(=O)O)ccc21	325*	-1	1	-5	-17
O=C(/C=C/c1ccc([N+](=O)[O-])cc1)c1ccccc(=O)c1O	0	x	1	-5	5
C=CCN=c1scc(C)n1/N=C/c1ccc(O)c(O)c1	0	x	15*	2	-27
COc1ccc2oc(C(=O)OCC(=O)c3ccc4c(c3)OCCO4)c(C)c2c1	72*	-2	x	-1	6
O=C(NC(=S)NCc1nc2ccccc2[nH]1)c1ccc(F)cc1	1	x	1	-4	-32
COC(=O)C(C(=O)OC)C(CC(=O)c1ccc(Br)cc1)c1ccccc1 (centres undefined)	0	-1	14*	-3	-22
O=C(Cc1n[nH]c(=O)c2ccccc12)OCC(=O)c1ccc(F)cc1	0	-1	0	-2	-5
O=C(Nc1nnc(C2=COCCO2)o1)c1cccc(Br)c1	59*	0	1	1	-8
C[C@@H]1CCCCO[C@@H](CN(C)C(=O)C2CCCCC2)[C@@H](C)CN([C@@H](C)CO)C(=O)c2cc(NS(=O)(=O)c3cccs3)ccc2O1	x	0	x	x	x
CCCCCCCCCCCCCCCC[N+](C)(C)CCl	4	x	1	20*	15
Cc1cccc(NC(=O)NC(C)CCc2ccccc2)c1 (centres undefined)	2	-1	1	-3	-12
SMILES	PfHsp40 rescue	BioA inh	TcdB GH inh	FadD28 binding	PrP 5UTR inh
C[C@H]1CN([C@@H](C)CO)C(=O)c2cc(NC(=O)CCN3CCOCC3)ccc2O[C@H]1CN(C)Cc1ccc(C(=O)O)cc1	x	-3	-1	x	x
CC(=O)Nc1ccc(NC(=O)[C@@H]2CCCN2S(=O)(=O)c2ccc3c(c2)OCCO3)cc1	-1	-1	16*	-2	-6
CNC(=O)COC(=O)/C=C/c1ccc(F)cc1	-1	-1	0	-3	-9
Cc1ccc2c(c1)-c1c(cnn1CC(=O)NC(C)CCc1ccco1)CO2 (centres undefined)	0	-7	11*	-2	-4
COc1cnn(-c2ccc(C)cc2)c(=O)c1SCc1ccccc1	1	0	x	-3	-31
CCCNC(=O)C[C@H]1CC[C@@H]2[C@H](COC[C@H](O)CN2C(=O)Nc2ccc(Cl)c(Cl)c2)O1	x	0	-2	x	x
S=C(NCCc1ccc(Cl)cc1)NC1CCCCC1	200*	-1	4	-7	-42
